Rev-erbA mod – modulators of human Rev-erb alpha DNA binding; activity, % at 10 µM; Rev-erbα–FITC-DNA binding, fluorescence polarization, 90 min; 0.79% of 370,000 active; P20393;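 active = activity above about 14%, limit read from the data; passing the limit was not always enough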;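 note: 0% = DMSO wells with 35 nM protein and 100% = DMSO wells with 750 nM protein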
proKLK7 act – proKLK7 (human) activation, primary screen; purified proKLK7, EDANS-DABCYL substrate fluorescence; 100% is mature enzyme control, 0% vehicle; P49862; AID 652039; activation, % at 7 µM; 0.9% of 370,000 active;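 active = activation above the mean of all tested compounds plus 3 SD, computed per campaign excluding outliers beyond control limits, cut at about 13% in these data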
Target sequence (P49862 whole entry, looked up): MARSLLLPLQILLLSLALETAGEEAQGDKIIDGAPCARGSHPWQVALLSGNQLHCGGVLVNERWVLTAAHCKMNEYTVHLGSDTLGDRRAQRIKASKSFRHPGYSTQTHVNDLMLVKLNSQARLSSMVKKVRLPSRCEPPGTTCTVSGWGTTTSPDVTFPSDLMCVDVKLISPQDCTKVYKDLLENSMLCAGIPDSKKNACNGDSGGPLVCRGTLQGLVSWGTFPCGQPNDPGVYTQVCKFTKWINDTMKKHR
PG9 binder – binds the HIV-1 gp120 antibody PG9 | TR-FRET gp120-PG9 antibody binding | inhibition, % at 6.7 µM | 0.43% of 360,000 active; in the data active = inhibition above about 8.5%
PP5 primary – inhibitors of human protein phosphatase 5 (PP5); P53041; purified PP5c, OMFP substrate fluorescence; inhibition, % at 6.7 µM; 0.18% of 320,000 active;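 active = inhibition above the campaign's mean inhibition across all tested compounds plus 3 SD, cut at about 9.5% in these data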;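 note: 0% = DMSO only and 100% = 100 µM cantharidin control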
GASC-1 inh – human JMJD2C demethylase inhibition. GST-JMJD2C(1-420) H3K9me3 demethylation, DELFIA europium. inhibition, % at 2.35 µM. 0.069% of 330,000 active. AID 2099;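 active = more than half of a compound's replicate wells show inhibition beyond 50%, single wells judged on their own value; inconclusive = some, but no more than half, of replicates pass 50% inhibition; inactive = no replicate passes 50% inhibition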;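 note: signal counts dimethyl H3K9 product captured on neutravidin plate; 0% = median of DMSO wells and 100% = 0.3 times that DMSO median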
Target sequence (Q9H3R0 1-420 limits assumed): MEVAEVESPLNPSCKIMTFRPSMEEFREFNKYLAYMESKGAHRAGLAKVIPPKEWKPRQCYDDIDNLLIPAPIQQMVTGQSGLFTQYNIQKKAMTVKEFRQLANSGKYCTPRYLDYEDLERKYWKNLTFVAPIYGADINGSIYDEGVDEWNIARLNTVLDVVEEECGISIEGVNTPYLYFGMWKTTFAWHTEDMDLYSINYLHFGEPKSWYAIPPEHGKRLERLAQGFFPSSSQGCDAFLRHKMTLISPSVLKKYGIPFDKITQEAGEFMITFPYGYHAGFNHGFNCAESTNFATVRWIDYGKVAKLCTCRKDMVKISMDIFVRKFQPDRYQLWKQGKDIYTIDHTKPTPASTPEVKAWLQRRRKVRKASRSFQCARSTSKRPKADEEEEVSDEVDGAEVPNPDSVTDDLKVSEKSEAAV
PP1 inh – counter-screen for PP5 inhibitors: inhibitors of human PP1-alpha; P62136; 0.9% of 320,000 active; inhibition, % at 6.7 µM; purified PP1alpha, OMFP fluorescence;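 active = inhibition above the mean inhibition of all tested compounds plus 3 SD, computed separately for each screening campaign, cut at about 15% in these data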
PG9 binder conf – confirmation of small molecules binding HIV-1 gp120 antibody PG9. TR-FRET PG9 antibody binding, biochemical. 90% of 1,500 active. shares compounds with PG9 binder. inhibition, % at 6.7 µM. AID 651571; in the data active = inhibition above about 9%
PGV04 Ab binding – PGV04 control antibody binding, counter-screen; shares compounds with PG9 binder; TR-FRET PGV04 antibody-gp120 binding, biochemical; inhibition, % at 6.7 µM; 95% of 1,500 active; in the data active = inhibition above about 9.5%
PG9 bind DR – small molecules binding HIV-1 gp120 antibody PG9; shares compounds with PG9 binder; TR-FRET PG9 antibody-gp120 binding inhibition; IC50, µM; 95 tested, under 10 active; AID 651848; in the data active = IC50 below about 10 µM
PGV04 binding DR – binds control antibody PGV04 in PG9 counter-screen. 20% of 95 active. TR-FRET binding to control antibody PGV04. IC50, µM. shares compounds with PG9 binder
PG126 DR counter – binds control antibody PG126 in PG9 counter-screen. shares compounds with PG9 binder. TR-FRET binding to antibody PG126, counterscreen. IC50, µM. 20% of 95 active. AID 651939
NR1D1 mod conf – confirmation of modulators of human Rev-erb alpha DNA binding | shares compounds with Rev-erbA mod | Rev-erb alpha FITC-DNA binding, fluorescence polarization, 90 min | AID 1259319 | activation, % at 25 µM | 61% of 3,000 active;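 active = activation at or above a set limit, or at least 3 SD above the negative control mean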;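 note: 0% = 35 nM protein with DMSO and 100% = 750 nM protein high control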
RORg counter – RORgamma DNA-binding activity, dose-response counter-screen | AID 1259320 | shares compounds with Rev-erbA mod | IC50, µM | purified RORgamma protein-FITC-DNA binding, fluorescence polarization | 8% of 910 active;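 active = Compounds whose fitted half-maximal concentration for disrupting protein-DNA binding is below 10 micromolar; the record names Rev-erb in its text, so the target is in doubt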
Starred values were filed as active, the others as inactive; i = inactive; ? = inconclusive; · = not tested or not shown; + = active, no number. Sampled rows, rich in hits. Any-hit rate of the full collection: about 2.8%. Cut-off read from the data, not from the text of the source, unless noted: active = IC50 below about 9 µM; inactive = the rest.

SMILES	Rev-erbA mod	proKLK7 act	PG9 binder	PP5 primary	GASC-1 inh	PP1 inh	PG9 binder conf	PGV04 Ab binding	NR1D1 mod conf	others
Cc1ccc(C(=O)NCCN2C3=NC[C@@H](Cc4ccccc4)N3C[C@H]2Cc2ccc(O)cc2)cc1Br	5	0	-1	5	-5	15	·	·	·
C[C@H]1COc2cc(Br)ccc2S(=O)(=O)N1Cc1cn(Cc2ccco2)nn1	-3	0	·	·	·	·	·	·	·
CSCCC(=O)Nc1nc(-c2ccccn2)cs1	-11	1	0	·	·	·	·	·	·
Cc1ccccc1NC(=O)CSc1nnc(-c2ccccc2)n1-c1ccccc1	37*	0	37*	0	-4	-5	4	6	21*
Cc1ccc(NC(=O)CSc2nc3ncc(Br)cc3[nH]2)cc1C	195*	0	45*	0	16	-1	66*	79*	186*	RORg counter=>40
CCOc1ncccc1C(=O)Nc1ccc(Cl)c(S(=O)(=O)N2CCCC2)c1	33*	0	11*	1	10	4	7	10*	19*
O=C(Nc1nc(=O)c2ccccc2s1)c1ccc(Cl)cc1	78*	1	25*	2	1	-2	50*	68*	107*	RORg counter=>40
Cc1ccc([C@H]2C(C(=O)O)=CC[C@@H](c3ccc(C(C)C)cc3)N2S(=O)(=O)c2ccc(C)cc2)cc1	-12	0	1	·	8	·	·	·	·
COc1ccc(-c2csc(NC(=O)c3ccc(N4C(=O)CCC4=O)cc3)n2)cc1	27*	0	29*	-3	-5	2	28*	50*	18
COC(=O)c1cc(Cl)c(NC(=O)c2cc3ccccc3o2)cc1OC	28*	-4	8.7*	0	10	-2	5	38*	0
COC(=O)C[C@@H]1CC[C@@H]2[C@@H](COc3ccc(NC(=O)Nc4ccc(F)cc4)cc3C(=O)N2C)O1	2	0	·	·	·	·	·	·	·
COc1ccc(CCNC(=O)COC(=O)/C=C/c2cc(OC)ccc2OC)cc1	0	11	2	·	-6	·	·	·	·
N#Cc1c(N)nc(SCC(=O)NC2CCCCC2)c(C#N)c1-c1ccc(Cl)cc1	24*	0	18*	-2	-2	-3	26*	29*	25*
O=C(c1cc2cc(Br)ccc2[nH]1)N1CCc2ccccc21	49*	0	15*	·	3	·	22*	46*	54*	RORg counter=>40
Clc1ccccc1N1CCN(C2=Nc3ccccc3Sc3ccccc32)CC1	-2	-1	·	·	·	·	·	·	·
O=C(Cc1cccc2ccccc12)Nc1ccc(-c2cc3ccccc3oc2=O)cc1	27*	-113	19*	0	5	17*	35*	45*	-2
C#CCOCCOCCOCCNc1nc(N2CCN(C(=O)[C@H](Cc3cc4ccccc4[nH]3)n3cc(C(N)CC(C)C)nn3)CC2)nc(N2CCN(C(=O)[C@H](CCC(=O)O)n3cc(C(N)[C@H](C)CC)nn3)CC2)n1 (stereo partly drawn)	·	·	·	0	8	0	·	·	·
N=c1c(C(=O)NCC2CCCO2)cc2c(=O)n3ccccc3nc2n1Cc1ccccc1Cl (stereo not drawn)	-2	-6	2	2	-15	0	·	·	·
O=C(Nc1cccnc1)c1ccc(Cl)c(S(=O)(=O)N2CCCCC2)c1	-2	0	0	1	-5	0	·	·	·
O=C(NCC1CCCO1)c1cnn2c(C(F)F)cc(C3CC3)nc12 (stereo not drawn)	12	1	-1	·	5	·	·	·	·
COC(=O)c1sc(NC(=O)c2ccco2)c(C#N)c1C	-1	0	0	2	13	-5	·	·	·
C=CCN1C(=O)/C(=C2/Sc3ccc(OC)cc3N2C)SC1=Nc1cccc(O)c1	16*	-1	11*	-1	-11	0	41*	59*	7
COc1ccc(Cl)cc1NC(=O)c1[nH]c(C)c(C(C)=O)c1C	31*	0	27*	2	0	17*	28*	31*	35*	RORg counter=>40
O=C(COC(=O)c1ccc2ccccc2c1)Nc1ncc(C(F)(F)F)cc1Cl	34*	0	15*	2	3	-3	18*	27*	13
O=C(Nc1ccc(Br)cc1)OC1CC2CC1[C@H]1CCCCN1C2 (stereo partly drawn)	-2	0	·	·	·	·	·	·	·
SMILES	Rev-erbA mod	proKLK7 act	PG9 binder	PP5 primary	GASC-1 inh	PP1 inh	PG9 binder conf	PGV04 Ab binding	NR1D1 mod conf	others
CC(=O)Nc1ccc(-c2cc(-c3ccc(NC(C)=O)cc3)nc(-c3ccc(NC(C)=O)cc3)n2)cc1	52*	4	29*	-2	-5	2	25*	45*	35*
CC(C)N(c1cc(=O)nc2ccccn12)C(C)C	-5	-1	0	·	·	·	·	·	·
O=C(NCCc1ccc(F)cc1)c1cc2ccccn2n1	1	-1	·	·	·	·	·	·	·
COC(=O)CSc1nc2cc3c(cc2cc1C#N)OCO3	58*	2	15*	-1	-1	1	33*	71*	23*
Cc1cccc(Nc2nn3c(=O)c4ccccc4nc3s2)c1	299*	-1	28*	2	?	6	62*	69*	289*	RORg counter=i
CCOC(=O)c1c(NC(=O)c2ccccc2C(=O)O)sc2c1CCCC2	-3	0	0	1	5	1	·	·	·
COC1=C/C(=C/c2c(N)n3cc(C)sc3nc2=O)C=CC1=O	17	7	-8	-5	-5	-3	·	·	·
Cc1ccsc1C(=O)Nc1ccc(O)c(-c2nc3ccccc3s2)c1	450*	3	51*	1	3	4	58*	78*	354*	RORg counter=>40
Cc1cc(NC2C3CC4CC(C3)CC2C4)n2ncnc2n1 (stereo not drawn)	-5	0	-1	0	5	-3	·	·	·
